# An excerpt weighted towards active compounds, which were near 1.4% of everything screened.
# RE007 growth inh: qHTS Assay for Inhibitors of the HIV-1 protein Vpr; hit rate 0.21% among 360,000; Potency, µM (highest dose often 92.2 µM), inactives show at the highest dose activity change, negative = less growth, most hits filed as inhibitors; S. pombe RE007 Vpr strain, BacTiter-Glo ATP luminescence, 24 h; active means well fitted falling curve with a large enough effect; inconclusive means small, poorly fitted or top-dose-only effect; inactive means no such curve, though single readings can be large or run the other way; further: nearly all actives have a fitted effect of over 50% in size
#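 Fission yeast RE007 carrying one integrated HIV-1 vpr copy, seeded at OD 0.01 in PMG+AL medium with 23 nL pinned compound. Grown 24 h at 30 degrees; viability read by BacTiter-Glo luminescence after 5 min.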
# AmpC no deterg: qHTS Inhibitors of AmpC Beta-Lactamase (assay without detergent); P00811; Potency, µM (doses to about 57.1 µM), without a hit: top-dose activity change, negative = inhibition, actives largely listed as inhibitors; hit rate 0.52% among 330,000; AmpC nitrocefin hydrolysis, absorbance 480 nm, 0.0001% Triton;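 further: plate controls were no compound for no effect and no enzyme for full effect; nearly all actives have a fitted effect of over 20% in size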
# Target sequence (P00811 whole entry, looked up): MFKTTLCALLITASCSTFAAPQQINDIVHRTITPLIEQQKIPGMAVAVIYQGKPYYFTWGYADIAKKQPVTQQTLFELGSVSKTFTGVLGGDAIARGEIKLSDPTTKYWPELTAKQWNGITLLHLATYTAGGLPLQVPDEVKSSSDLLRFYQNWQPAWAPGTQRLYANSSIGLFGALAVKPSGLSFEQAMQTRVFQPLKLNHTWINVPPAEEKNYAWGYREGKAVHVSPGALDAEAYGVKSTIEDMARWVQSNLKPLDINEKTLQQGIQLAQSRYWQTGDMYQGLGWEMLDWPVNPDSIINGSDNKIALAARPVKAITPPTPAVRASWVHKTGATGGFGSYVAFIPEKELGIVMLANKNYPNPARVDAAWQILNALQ
#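 20 mM phosphate pH 7.0 + 0.01% (detergent screen) or 0.0001% Triton X-100; 5.3 nM AmpC reagent; cpd preinc 15 min RT; nitrocefin (800 uM stock) to start; A480 q20 s × 4 min; Activity was normalised to no-enzyme and no-compound control wells.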
# LmPK inhibitor: qHTS Assay for Inhibitors of Leishmania Mexicana Pyruvate Kinase (LmPK); hit rate 0.37% among 290,000; Potency, µM (series often up to 57.5 µM), without a hit: at the top dose activity change, negative = inhibition, most hits filed as inhibitors; purified LmPK, Kinase-Glo ATP luminescence, 1 h; Q27686
#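 Purified LmPK (0.1 nM) converted ADP (0.1 mM) to ATP with PEP (0.5 mM) in imidazole buffer pH 7.2 with KCl and MgCl2, 1 h at room temperature. ATP was read by Kinase-Glo luminescence; data normalized to uninhibited and no-enzyme controls.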
# TbPYK inhibitor: qHTS of Trypanosoma Brucei Inhibitors; TbPYK enzyme, Kinase-Glo Plus ATP luminescence, 45 min; Potency, µM (highest dose often 76.8 µM), for the others: at the highest dose activity, negative = inhibition, most hits filed as inhibitors; hit rate 0.12% among 410,000; further: nearly all actives have a fitted effect of over 50% in size
#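 In this concentration-response screen, enzyme-free wells defined baseline while DMSO plates tracked drift. Each reaction combined TbPYK, substrate, compound and 130 uM ADP for 45 min at room temperature. Kinase-Glo Plus luminescence gave the signal.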
# FBPA Giardia inh: qHTS Assay for Inhibitors of Fructose-1,6-bisphosphate Aldolase from Giardia Lamblia | AID 2451, 2010 | purified Giardia FBPA | Potency, µM (series often up to 59.6 µM), inactives show at the top dose activity, negative = inhibition, hits mostly inhibitors | A8B2U2 | hit rate 0.71% among 290,000; further: nearly all actives have a fitted effect of over 55% in size
# Target sequence (A8B2U2 whole entry, looked up): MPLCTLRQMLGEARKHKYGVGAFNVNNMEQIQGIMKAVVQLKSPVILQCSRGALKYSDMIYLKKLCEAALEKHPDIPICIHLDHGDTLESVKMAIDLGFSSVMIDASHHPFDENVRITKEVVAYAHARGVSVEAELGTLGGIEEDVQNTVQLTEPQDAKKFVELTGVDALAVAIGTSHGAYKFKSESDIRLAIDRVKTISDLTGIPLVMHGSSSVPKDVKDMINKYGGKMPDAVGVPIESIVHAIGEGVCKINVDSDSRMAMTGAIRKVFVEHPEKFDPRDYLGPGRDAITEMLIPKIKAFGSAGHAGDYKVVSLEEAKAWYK
#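 40 nM FBPA preincubated 10 min at RT with compound (up to 57.5 uM final), then substrate plus GAPDH/TPI/NAD/arsenate coupling and diaphorase/resazurin added. Fluorescence read after 20 min at RT, 525/598 nm.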
# AmpC detergent: qHTS Inhibitors of AmpC Beta-Lactamase (assay with detergent) | P00811 | AmpC hydrolysis of nitrocefin, absorbance 480 nm, 0.01% Triton | Potency, µM (series often up to 114 µM), inactives show at the top dose activity change, negative = inhibition, hits mostly inhibitors | hit rate 0.041% among 370,000 | AID 485294, 2010;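 further: 0% = no-compound wells and -100% = no-enzyme wells; nearly all actives have a fitted effect of over 25% in size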
#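 AmpC (5.3 nM in the dispensed reagent) in 20 mM phosphate pH 7.0 with 0.01% (detergent screen) or 0.0001% Triton X-100 was preincubated with compounds for 15 min at room temperature. Nitrocefin was then added from an 800 uM solution, and hydrolysis was followed at 480 nm.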
# * hit, by the source's call; ? = inconclusive; / = no result shown; ! = not active in a repeat; [ ] = remark or other dose. Unless noted, the call rests on the fitted dose curve; in most records, active means well fitted curve in the direction sought with a large enough effect; inconclusive means small, poorly fitted or top-dose-only effect, or another doubt; inactive means no such curve, though single readings can be large; an effect the other way counts as inactive or inconclusive. Unless noted, on the % scale 0 is the no-effect control and ±100 the full control effect; potency means the concentration at half of the fitted maximal effect.
SMILES,RE007 growth inh,AmpC no deterg,LmPK inhibitor,TbPYK inhibitor,FBPA Giardia inh,AmpC detergent
COc1ccc(Cc2nc(-c3ccc(-n4cccc4)cc3)no2)cc1OC,-4.5%,8.91µM*,-0.8%,-3.3%,-5.5%,-0.5%
O=C(c1ccccc1)N1N=C(c2ccccc2)CC1c1ccccc1O (stereo not drawn),-12.2%,?,1.5%,?,-10.0%,-2.9%
CN(C)C1CCN(CCCOc2ccc(-c3ccc(C#N)cc3)cc2)C1 (stereo not drawn),/,/,/,/,3.3%,/
CCc1ccc(S(=O)(=O)/N=C2/C=C(Sc3ncn[nH]3)C(=O)c3ccccc32)cc1,?,20µM*,?,?,0.792µM*,-6.8%
Cc1ccc(NC(=O)CSc2nc3ccc(NC(=O)COc4ccc(C)cc4)cc3s2)cc1,/,/,/,-5.6%,/,17.9%
CCn1cc(C(=O)O)c(=O)c2cnc(N3CCN(C(=S)NC(=O)c4ccc(Br)cc4)CC3)nc21,10.8%,-1.9%,?,-11.7%,1.6%,-4.0%
CCC(=O)NC(c1ccc(C)cc1)c1cc([N+](=O)[O-])c2cccnc2c1O (stereo not drawn),-9.3%,-24.4%,-1.4%,?,?,-11.7%
COC(=O)c1ccc(-c2noc(CN(C)CCC3CCCCO3)n2)cc1 (stereo not drawn),-3.3%,-48.8%,-23.9%,3.2%,17.7µM*,?
CN(C)C(=O)N1CCN(C(=O)c2ccco2)CC1,-9.0%,28.2µM*,1.2%,-5.6%,0.0%,-13.0%
COc1ccc2c3c1O[C@H]1[C@@H](O)C=C[C@H]4C(C2)NCCC341 (stereo partly drawn),/,/,/,-11.6%,/,/
NC(=O)C(=O)NN=C1C2CC3CC(C2)CC1C3,2.7%,-17.1%,-2.0%,1.7%,-9.6%,0.5%
COc1cccc(O)c1O,/,/,/,/,17.7µM*,/
Cc1nnc(SC2CC(=O)N(c3ccccc3)C2=O)s1 (stereo not drawn),39.8µM*,-8.2%,5.0%,-6.2%,-6.2%,3.1%
COc1ccc2nc(NC(=O)c3cccs3)sc2c1,?,-33.1%,12.6µM*,3.9%,2.2%,-3.9%
COc1ccc(-n2c(=O)c3c(c4cc(OC)ccc4n3C)n(Cc3cc(C)ccc3C)c2=O)cc1,/,/,/,1.5%,/,10.3%
CCCN1CCN(CCCNC(=O)c2cc3c(=O)n(C)c4ccccc4c3n2C)CC1,-13.0%,6.4%,4.4%,-0.9%,-3.3%,?
CCOc1ccccc1Nc1nnc(SCC(=O)Nc2ccc3[nH]c(=O)[nH]c3c2)s1,-22.6%,17.8µM*,0.4%,-6.5%,-17.7%,-2.7%
C/C(=N\Nc1ccc2nncn2n1)c1ccco1,-13.2%,-3.9%,-14.2%,-6.8%,4.4%,-5.9%
CCCCn1c(C23CC4CC(CC(C4)C2)C3)n[nH]c1=S,8.2%,-54.6%,-15.4%,6.31µM*,12.4%,-9.5%
Cc1cc2c(cc1S(=O)(=O)N(CCN(C)C)Cc1ccccc1)OCC(=O)N2,/,/,/,6.5%[15.4 µM],/,-4.2%
CC1(C)S[C@@H]2[C@H](NC(=O)[C@H](N)c3ccccc3)C(=O)N2[C@H]1C(=O)O,-9.7%[18.4 µM],12.6µM*!,3.1%,8.0%,?,44.7µM*
C=C(C)C1CC=C(C)/C(=N/Nc2ccccc2[N+](=O)[O-])C1 (stereo not drawn),-4.4%,-14.7%,-7.8%,-2.1%,-0.8%,-3.9%
NCCNCCN,/,/,/,?,17.7µM*,/
O=C(Cn1c(=O)oc2cc(S(=O)(=O)NC3CCCC3)ccc21)Nc1ccc(F)c(F)c1,/,/,/,2.3%,/,-0.3%
Nc1nc2ccccc2n1C(=O)c1ccccc1,?,-15.6%,6.31µM*,?,-27.1%,-9.2%
SMILES,RE007 growth inh,AmpC no deterg,LmPK inhibitor,TbPYK inhibitor,FBPA Giardia inh,AmpC detergent
CC(C(=O)Nc1ccccc1)c1ccc(-c2ccccc2)c(F)c1 (stereo not drawn),1.9%,11.2µM*,8.4%,0.6%,0.0%,?
Cc1cc(NC(=O)CSc2c(C)[nH]c3ccccc23)no1,5.0%,-22.8%,7.7%,-16.9%,4.0%,?
O=C1NC(=O)N(Cc2ccco2)C(=O)/C1=C/c1ccc(-c2cccc([N+](=O)[O-])c2)o1,-1.8%,35.5µM*,6.0%,?,-6.1%,?
c1ccc(Nc2nc3ccccc3o2)cc1,?,-19.9%,15.8µM*,-5.8%,-0.1%,-1.8%
COc1cccc(-n2c(CCn3nc(C)c([N+](=O)[O-])c3C)n[nH]c2=S)c1,10.6%,-12.7%,-19.5%,?,-5.7%,-4.6%
O=C(CCNC(=O)c1ccccc1)N=Nc1c(O)[nH]c2ccccc12,/,-10.5%,-1.6%,/,-4.1%,2.0%
O=C(N/N=C/C=C\c1ccccc1[N+](=O)[O-])c1cc(-c2ccc3ccccc3c2)n[nH]1,7.5%,10µM*,3.1%,-0.5%,-1.1%,-9.0%
CCOc1ccc(N(CC)C(=O)Cn2cnc3sc(C)c(S(=O)(=O)N4CCN(c5ncccn5)CC4)c3c2=O)cc1,/,/,/,-9.1%,/,26.9%
CCOc1ccccc1-c1c2cc(O)c(=O)cc-2oc2cc(O)c(O)cc12,?,-55.3%,-15.0%,?,6.29µM*,?
CCC(C)(C)C1CCc2[nH]nc(C(=O)N/N=C(\C)c3ccco3)c2C1 (stereo not drawn),-8.3%,-11.3%,4.1%,2.4%,-2.7%,-1.0%
O=C(O)c1ccccc1-c1c2cc(Br)c(=O)cc-2oc2[c]([Hg])c(O)c(Br)cc12,/,/,/,?,22.3µM*,/
COc1ccc(N2C(=O)/C(=C/C=C/c3ccccc3[N+](=O)[O-])C(=O)NC2=S)cc1,-8.3%,-59.3%,-2.0%,20µM*,?,-9.2%
O=C(C1=C[C@@H]2[C@H]3C(=O)N(c4cccc(Cl)c4)C(=O)[C@H]3[C@@H](C(=O)c3ccc(Cl)cc3)N2C=C1)c1ccccc1,-5.6%,12.6µM*,-0.9%,-15.8%,-15.2%,-9.9%
N/C(=N/OC(=O)c1ccccc1F)c1nonc1N,10.1%,-18.4%,14.1µM*,?,2.2%,6.4%
Fc1ccccc1Nc1nc2ccccc2o1,?,-24.0%,15.8µM*,?,2.6%,-20.4%
Cc1ccn2c(=O)c(C(=O)NC(C)c3ccccc3)c(O)nc2c1 (stereo not drawn),/,/,/,-3.1%,/,4.0%
Cc1cc(-c2n[nH]c(=S)n2/N=C/c2ccc(Cl)c([N+](=O)[O-])c2)n[nH]1,-9.8%,-6.6%,-1.1%,?,-14.5%,-4.9%
Cc1cc(/C(N)=N/OC(=O)c2cccc(Cl)c2)no1,-5.4%,-17.9%,-9.4%,0.4%,0.3%,1.5%
COc1ccccc1O,-3.6%[18.4 µM],1.1%,-8.5%,2.1%,39.4%,?
CCN(CC)c1ccc(NC2=C(Cl)C(=O)c3ccccc3C2=O)cc1,?,-22.8%,?,-18.8%,?,?

# Screening results from PubChem BioAssay.
